Source: PubChem BioAssay
An excerpt weighted towards active compounds, which were near 1.4% of everything screened.
AmpC inh detg: inhibitors of E. coli AmpC beta-lactamase with detergent; Potency, µM (highest dose often 114 µM), for the others: top-dose activity change, negative = inhibition, actives largely listed as inhibitors; AmpC hydrolysis of nitrocefin, absorbance 480 nm, 0.01% Triton; 370,000 compounds, 0.041% hits; P00811;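 note: 0% = no-compound wells and -100% = no-enzyme wells; nearly all actives have a fitted effect of over 25% in size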
Target sequence (P00811 whole entry, looked up): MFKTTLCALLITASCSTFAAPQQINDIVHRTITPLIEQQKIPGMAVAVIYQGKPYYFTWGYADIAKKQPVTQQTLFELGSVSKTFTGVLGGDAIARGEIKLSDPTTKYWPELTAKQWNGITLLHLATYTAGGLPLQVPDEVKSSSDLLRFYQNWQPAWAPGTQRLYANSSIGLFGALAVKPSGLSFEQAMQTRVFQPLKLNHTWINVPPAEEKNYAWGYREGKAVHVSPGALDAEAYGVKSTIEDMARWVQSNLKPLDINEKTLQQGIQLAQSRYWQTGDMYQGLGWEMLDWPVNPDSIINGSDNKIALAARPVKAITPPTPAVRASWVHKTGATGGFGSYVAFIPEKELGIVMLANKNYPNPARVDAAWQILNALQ
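AmpC (5.3 nM in the dispensed reagent) in 20 mM phosphate pH 7.0 with 0.01% (detergent screen) or 0.0001% Triton X-100 was preincubated with compounds for 15 min at room temperature. Nitrocefin was then added from an 800 uM solution, and hydrolysis was followed at 480 nm.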
Vaccinia Venus: inhibitors of vaccinia virus (Venus reporter); Vaccinia virus Venus reporter expression, fluorescence; Potency, µM (doses to about 36.5 µM), without a hit: top-dose activity change, negative = inhibition, hits mostly inhibitors; 330,000 compounds, 0.46% hits; AID 720580; calls by dose curve; tested in A549 cells; note: % is set by controls: 0 for no effect and ±100 for the full control effect; nearly all actives have a fitted effect of over 30% in size
SARS PLpro yeast: SARS-CoV PLP inhibition in yeast. AID 485353. 330,000 compounds, 0.19% hits. Potency, µM (titrated, usually from 32.9 µM), for the others: top-dose activity, positive = growth rescue, most hits filed as activators. S. cerevisiae expressing SARS-CoV PLpro, growth rescue; calls by dose curve; note: 0% is about no effect; nearly all actives have a fitted effect of over 55% in size
Vaccinia mCherry: vaccinia inhibition (mCherry reporter) | Vaccinia virus mCherry reporter infection, fluorescence | Potency, µM (series often up to 36.5 µM), for the others: at the top dose activity change, negative = inhibition, most hits filed as inhibitors | 310,000 compounds, 0.63% hits; calls by dose curve; tested in A549 cells; note: % is set by controls: 0 for no effect and ±100 for the full control effect; nearly all actives have a fitted effect of over 35% in size
AMA1 RON2 block: inhibitors of Plasmodium falciparum AMA1-RON2 interaction. Potency, µM (highest dose often 58.2 µM), for inactives: top-dose activity change, negative = inhibition, hits mostly inhibitors. AlphaScreen AMA1-biotinylated RON2 peptide binding. AID 720542. 360,000 compounds, 0.2% hits;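 note: 0% = vehicle wells and -100% = peptide control; nearly all actives have a fitted effect of over 45% in size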
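AMA1 (3D7) with his tag at 25 nM final met compounds first, then biotinylated RON2 peptide at 25 nM; detection used donor plus acceptor beads, 10 µg/mL apiece, read by AlphaScreen after 30 min at room temperature.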
AmpC no deterg: inhibitors of E. coli AmpC beta-lactamase without detergent. P00811. AmpC nitrocefin hydrolysis, absorbance 480 nm, 0.0001% Triton. Potency, µM (highest dose often 57.1 µM), for the others: top-dose activity change, negative = inhibition, most hits filed as inhibitors. 330,000 compounds, 0.52% hits. AID 485341;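 note: plate controls were no compound for no effect and no enzyme for full effect; nearly all actives have a fitted effect of over 20% in size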
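AmpC (5.3 nM in the dispensed reagent) in 20 mM phosphate pH 7.0 with 0.01% (detergent screen) or 0.0001% Triton X-100 was preincubated with compounds for 15 min at room temperature. Nitrocefin was then added from an 800 uM solution, and hydrolysis was followed at 480 nm.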
The depositor's hits bear a star; i = inactive; ? = inconclusive; nt = no result shown; [ ] = dose if it differs, or a comment. Unless noted, calls come from the whole dose curve; as a rule, active = well fitted curve in the direction sought with a large enough effect; inconclusive = small, poorly fitted or top-dose-only effect, or another doubt; inactive = no such curve, though single readings can be large; an effect the other way counts as inactive or inconclusive. Potency is the fitted concentration of half-maximal effect.

SMILES	AmpC inh detg	Vaccinia Venus	SARS PLpro yeast	Vaccinia mCherry	AMA1 RON2 block	AmpC no deterg
Cn1c2cc(B(O)O)sc2c2cnn(Cc3ccc(F)cc3F)c(=O)c21	3.5µM*	nt	-2%	nt	nt	3.5µM*
CC1CN(CCOc2ccccc2C(C)C)CC(C)O1 (stereo not drawn)	-5%	nt	4%	nt	20µM*	31%
CC1=C/C(=C\c2ccc(N(C)C)cc2)c2ccccc21	nt	-16%	nt	-21%	nt	nt
O=C1NC(=Nc2ccc(O)cc2)S/C1=C\C=C\c1ccco1	2%	-6%	1%	?	-10%	18µM*
Cc1ccc(S(=O)(=O)N2CCN(c3nc(-n4ccnn4)nc4ccccc34)CC2)cc1	nt	-10%	nt	-12%	nt	nt
CCCn1nc(NC(=O)C2CCCO2)c2cc3ccc(C)cc3nc21 (stereo not drawn)	-2%	-10%	1%	?	18%	53%
Cc1nc(CS(=O)(=O)c2ccc(Cl)cc2)cc(Sc2ccccc2Cl)n1	5%	-22%	-11%	nt	3%	3.5µM*
CC1=NN(c2ccccc2)C(=O)/C1=C/C=C/c1ccc(N(C)C)cc1	?	?	-1%	-28%	1.4µM*	-20%[11.4 µM]
C=CCc1cc(Cl)ccc1OCCN1CC(C)OC(C)C1 (stereo not drawn)	0%	-4%	-1%	-8%	?	164%
OC(CNc1ccccc1)COc1ccc(OCC(O)CNc2ccccc2)cc1 (stereo not drawn)	3%	11µM*	-17%	nt	-27%	-1%
COc1cccc(C(=O)NC(C)c2nnc3n2CCN(CC=C(C)C)CC3)c1 (stereo not drawn)	nt	-17%	nt	-4%	nt	nt
COc1ccc(-c2cc(C(=O)Nc3cc(OC)cc(C(=O)Nc4cccc(C(F)(F)F)c4)c3)[nH]n2)cc1	-2%	?	-3%	-7%	-1%	28µM*
Cc1ccc(NC(=O)CSc2nc(N)c3cc4c(nc3n2)CCCC4)cc1	-5%	?	3%	?	30%	14µM*
COC(=O)C1=CN(c2ccc(OC)cc2)C(N)=C(C#N)C1c1cccc2ccccc12 (stereo not drawn)	nt	-15%	nt	?	4%	nt
CC(C)CCN(C)C1CCN(S(=O)(=O)c2ccc(F)cc2)CC1	-12%	-14%	-2%	i	-1%	10µM*
COc1ccccc1C1C(C(=O)Nc2ccccc2)=C(C)Nc2nc(-c3ccccc3)nn21 (stereo not drawn)	7%	5%	nt	2%	nt	nt
Cc1cccnc1-c1cccc2c1OC(CNC(=O)/C=C/c1cccs1)C2 (stereo not drawn)	nt	4%	nt	-6%	nt	nt
Oc1ccc(Nc2nc(N3CCCC3)c3ccccc3n2)cc1	-3%	8.9µM*	-7%	?	4%	-34%
CCCCOc1ccccc1NC(=O)Cn1c(-c2nonc2N)nc2ccccc21	?	?	6%	4µM*	6%	?
COc1ccc(/C=C(\C#N)C(=O)Nc2cc(S(=O)(=O)N3CCOCC3)ccc2N2CCCC2)cc1	-11%	-7%	1%	-9%	-23%	60%
CCOC(=O)C1=C(C)Nc2ccccc2N=C1NC(=O)c1cccc(S(=O)(=O)N(C)C)c1	-15%	-21%	5%	i	-9%	-14%
O=C(NCCc1ccccc1)c1nccc2ccccc12	-14%	-15%	-15%	i	9%	-5%
CCCCOc1ccc(Br)cc1/C(C)=N/NC1=NCCN1	3%	6.3µM*	-41%	nt	-12%	41%
Cc1ccccc1CN1CCc2nnc(C(C)NC(=O)c3cc(F)ccc3F)n2CC1 (stereo not drawn)	nt	0%	nt	i	nt	nt
Cc1cc(Nc2ccc(Cl)cc2)nc(NCc2ccccc2)n1	-11%	?	-10%	11µM*	-6%	-1%[2.29 µM]
SMILES	AmpC inh detg	Vaccinia Venus	SARS PLpro yeast	Vaccinia mCherry	AMA1 RON2 block	AmpC no deterg
O=C(NCC1Cc2cc(F)cc(-c3cnccn3)c2O1)c1cccc(-c2ccccc2F)c1 (stereo not drawn)	nt	-13%	nt	i	nt	nt
COc1cccc(C(=O)N2CCc3c(C(=O)NC(C)c4ccco4)c(OC)cc(=O)n3CC2)c1OC (stereo not drawn)	nt	8%	nt	-4%	nt	nt
CCc1nc(SCC(=O)NCc2ccc(F)cc2)c2c(=O)n(C)c(=O)n(C)c2n1	?	2%	?	10%	-4%	2.5µM*
N#CCCN1CCN(S(=O)(=O)c2ccc(S(=O)(=O)N3CCOCC3)cc2)CC1	?	nt	19%	nt	7%	-9%
COC(=O)c1ccc(C(=O)N2CCc3c(C(=O)NC(C)c4ccco4)c(OC)cc(=O)n3CC2)cc1 (stereo not drawn)	nt	0%	nt	-12%	nt	nt
COc1cc(=O)n2c(c1C(=O)N(C)Cc1nonc1C)CCN(Cc1c(F)cccc1F)CC2	nt	-2%	nt	-10%	nt	nt
Cc1ccc(-c2nc3cnccn3c2Nc2ccc3c(c2)OCO3)o1	?	-26%	-2%	?	-18%	2.8µM*
CC(C)c1c(C(=O)NCCN2CCOCC2)cnn1-c1nccc(-c2cccs2)n1	nt	-13%	nt	-23%	nt	nt
O=C1C=C(Nc2ccccc2)C(=O)c2ccccc21	?	?	-19%	-25%	?	-23%
CC(=O)Nc1ccc(S(=O)(=O)Nc2ccc(S(=O)(=O)N3CCCCCC3)cc2)cc1	-7%	nt	-5%	nt	-3%	20µM*
Cc1cc(C)c(C(=O)CSc2nc3ccccc3c(=O)[nH]2)cc1C	?	-6%	-9%	i	-1%	18µM*
COc1cccc(Nc2nc3ccccc3c(=O)[nH]2)c1	2%	-19%	2%	-6%	-5%	10µM*
O=[N+]([O-])c1ccc2nc(NN=Cc3ccc(O)cc3)sc2c1	nt	?	nt	3.2µM*	19%	nt
Cc1cc(-c2ccnc(-n3ncc(C(=O)NCCc4cccnc4)c3C)n2)c(C)s1	nt	-27%	nt	-13%	nt	nt
N/C(Cc1ccc(Cl)cc1Cl)=N\OC(=O)c1cccs1	4%	nt	-23%	nt	-1%	0.32µM*
CCc1cccc(CC)c1NC(=O)COC(=O)c1cccc(S(=O)(=O)N2CCc3ccccc3C2)c1	-1%	-2%	0%	i	4%	18µM*
COCCNC(=O)C1(C)CCN(C(=O)c2cccnc2Oc2ccccc2)C1 (stereo not drawn)	nt	32µM*	nt	28µM*	-2%	nt
COc1ccc(S(=O)(=O)N2CCN(c3nc(-c4ccccc4)nc4ccccc34)CC2)cc1	nt	-18%	nt	-11%	nt	nt
NC(=S)N=Nc1c(O)n(CCCl)c2ccccc12	-5%	1µM*	0%	?	43%	-31%
COc1ccc([N+](=O)[O-])c(S(=O)(=O)c2ccc(Cl)cc2)n1	-15%	10µM*	-7%	?	-12%	-46%
